Data from the supplement of paper PMC11001985.
Values without a mark were called inactive.

UniProt Q15149, sequence (Q15149 whole entry): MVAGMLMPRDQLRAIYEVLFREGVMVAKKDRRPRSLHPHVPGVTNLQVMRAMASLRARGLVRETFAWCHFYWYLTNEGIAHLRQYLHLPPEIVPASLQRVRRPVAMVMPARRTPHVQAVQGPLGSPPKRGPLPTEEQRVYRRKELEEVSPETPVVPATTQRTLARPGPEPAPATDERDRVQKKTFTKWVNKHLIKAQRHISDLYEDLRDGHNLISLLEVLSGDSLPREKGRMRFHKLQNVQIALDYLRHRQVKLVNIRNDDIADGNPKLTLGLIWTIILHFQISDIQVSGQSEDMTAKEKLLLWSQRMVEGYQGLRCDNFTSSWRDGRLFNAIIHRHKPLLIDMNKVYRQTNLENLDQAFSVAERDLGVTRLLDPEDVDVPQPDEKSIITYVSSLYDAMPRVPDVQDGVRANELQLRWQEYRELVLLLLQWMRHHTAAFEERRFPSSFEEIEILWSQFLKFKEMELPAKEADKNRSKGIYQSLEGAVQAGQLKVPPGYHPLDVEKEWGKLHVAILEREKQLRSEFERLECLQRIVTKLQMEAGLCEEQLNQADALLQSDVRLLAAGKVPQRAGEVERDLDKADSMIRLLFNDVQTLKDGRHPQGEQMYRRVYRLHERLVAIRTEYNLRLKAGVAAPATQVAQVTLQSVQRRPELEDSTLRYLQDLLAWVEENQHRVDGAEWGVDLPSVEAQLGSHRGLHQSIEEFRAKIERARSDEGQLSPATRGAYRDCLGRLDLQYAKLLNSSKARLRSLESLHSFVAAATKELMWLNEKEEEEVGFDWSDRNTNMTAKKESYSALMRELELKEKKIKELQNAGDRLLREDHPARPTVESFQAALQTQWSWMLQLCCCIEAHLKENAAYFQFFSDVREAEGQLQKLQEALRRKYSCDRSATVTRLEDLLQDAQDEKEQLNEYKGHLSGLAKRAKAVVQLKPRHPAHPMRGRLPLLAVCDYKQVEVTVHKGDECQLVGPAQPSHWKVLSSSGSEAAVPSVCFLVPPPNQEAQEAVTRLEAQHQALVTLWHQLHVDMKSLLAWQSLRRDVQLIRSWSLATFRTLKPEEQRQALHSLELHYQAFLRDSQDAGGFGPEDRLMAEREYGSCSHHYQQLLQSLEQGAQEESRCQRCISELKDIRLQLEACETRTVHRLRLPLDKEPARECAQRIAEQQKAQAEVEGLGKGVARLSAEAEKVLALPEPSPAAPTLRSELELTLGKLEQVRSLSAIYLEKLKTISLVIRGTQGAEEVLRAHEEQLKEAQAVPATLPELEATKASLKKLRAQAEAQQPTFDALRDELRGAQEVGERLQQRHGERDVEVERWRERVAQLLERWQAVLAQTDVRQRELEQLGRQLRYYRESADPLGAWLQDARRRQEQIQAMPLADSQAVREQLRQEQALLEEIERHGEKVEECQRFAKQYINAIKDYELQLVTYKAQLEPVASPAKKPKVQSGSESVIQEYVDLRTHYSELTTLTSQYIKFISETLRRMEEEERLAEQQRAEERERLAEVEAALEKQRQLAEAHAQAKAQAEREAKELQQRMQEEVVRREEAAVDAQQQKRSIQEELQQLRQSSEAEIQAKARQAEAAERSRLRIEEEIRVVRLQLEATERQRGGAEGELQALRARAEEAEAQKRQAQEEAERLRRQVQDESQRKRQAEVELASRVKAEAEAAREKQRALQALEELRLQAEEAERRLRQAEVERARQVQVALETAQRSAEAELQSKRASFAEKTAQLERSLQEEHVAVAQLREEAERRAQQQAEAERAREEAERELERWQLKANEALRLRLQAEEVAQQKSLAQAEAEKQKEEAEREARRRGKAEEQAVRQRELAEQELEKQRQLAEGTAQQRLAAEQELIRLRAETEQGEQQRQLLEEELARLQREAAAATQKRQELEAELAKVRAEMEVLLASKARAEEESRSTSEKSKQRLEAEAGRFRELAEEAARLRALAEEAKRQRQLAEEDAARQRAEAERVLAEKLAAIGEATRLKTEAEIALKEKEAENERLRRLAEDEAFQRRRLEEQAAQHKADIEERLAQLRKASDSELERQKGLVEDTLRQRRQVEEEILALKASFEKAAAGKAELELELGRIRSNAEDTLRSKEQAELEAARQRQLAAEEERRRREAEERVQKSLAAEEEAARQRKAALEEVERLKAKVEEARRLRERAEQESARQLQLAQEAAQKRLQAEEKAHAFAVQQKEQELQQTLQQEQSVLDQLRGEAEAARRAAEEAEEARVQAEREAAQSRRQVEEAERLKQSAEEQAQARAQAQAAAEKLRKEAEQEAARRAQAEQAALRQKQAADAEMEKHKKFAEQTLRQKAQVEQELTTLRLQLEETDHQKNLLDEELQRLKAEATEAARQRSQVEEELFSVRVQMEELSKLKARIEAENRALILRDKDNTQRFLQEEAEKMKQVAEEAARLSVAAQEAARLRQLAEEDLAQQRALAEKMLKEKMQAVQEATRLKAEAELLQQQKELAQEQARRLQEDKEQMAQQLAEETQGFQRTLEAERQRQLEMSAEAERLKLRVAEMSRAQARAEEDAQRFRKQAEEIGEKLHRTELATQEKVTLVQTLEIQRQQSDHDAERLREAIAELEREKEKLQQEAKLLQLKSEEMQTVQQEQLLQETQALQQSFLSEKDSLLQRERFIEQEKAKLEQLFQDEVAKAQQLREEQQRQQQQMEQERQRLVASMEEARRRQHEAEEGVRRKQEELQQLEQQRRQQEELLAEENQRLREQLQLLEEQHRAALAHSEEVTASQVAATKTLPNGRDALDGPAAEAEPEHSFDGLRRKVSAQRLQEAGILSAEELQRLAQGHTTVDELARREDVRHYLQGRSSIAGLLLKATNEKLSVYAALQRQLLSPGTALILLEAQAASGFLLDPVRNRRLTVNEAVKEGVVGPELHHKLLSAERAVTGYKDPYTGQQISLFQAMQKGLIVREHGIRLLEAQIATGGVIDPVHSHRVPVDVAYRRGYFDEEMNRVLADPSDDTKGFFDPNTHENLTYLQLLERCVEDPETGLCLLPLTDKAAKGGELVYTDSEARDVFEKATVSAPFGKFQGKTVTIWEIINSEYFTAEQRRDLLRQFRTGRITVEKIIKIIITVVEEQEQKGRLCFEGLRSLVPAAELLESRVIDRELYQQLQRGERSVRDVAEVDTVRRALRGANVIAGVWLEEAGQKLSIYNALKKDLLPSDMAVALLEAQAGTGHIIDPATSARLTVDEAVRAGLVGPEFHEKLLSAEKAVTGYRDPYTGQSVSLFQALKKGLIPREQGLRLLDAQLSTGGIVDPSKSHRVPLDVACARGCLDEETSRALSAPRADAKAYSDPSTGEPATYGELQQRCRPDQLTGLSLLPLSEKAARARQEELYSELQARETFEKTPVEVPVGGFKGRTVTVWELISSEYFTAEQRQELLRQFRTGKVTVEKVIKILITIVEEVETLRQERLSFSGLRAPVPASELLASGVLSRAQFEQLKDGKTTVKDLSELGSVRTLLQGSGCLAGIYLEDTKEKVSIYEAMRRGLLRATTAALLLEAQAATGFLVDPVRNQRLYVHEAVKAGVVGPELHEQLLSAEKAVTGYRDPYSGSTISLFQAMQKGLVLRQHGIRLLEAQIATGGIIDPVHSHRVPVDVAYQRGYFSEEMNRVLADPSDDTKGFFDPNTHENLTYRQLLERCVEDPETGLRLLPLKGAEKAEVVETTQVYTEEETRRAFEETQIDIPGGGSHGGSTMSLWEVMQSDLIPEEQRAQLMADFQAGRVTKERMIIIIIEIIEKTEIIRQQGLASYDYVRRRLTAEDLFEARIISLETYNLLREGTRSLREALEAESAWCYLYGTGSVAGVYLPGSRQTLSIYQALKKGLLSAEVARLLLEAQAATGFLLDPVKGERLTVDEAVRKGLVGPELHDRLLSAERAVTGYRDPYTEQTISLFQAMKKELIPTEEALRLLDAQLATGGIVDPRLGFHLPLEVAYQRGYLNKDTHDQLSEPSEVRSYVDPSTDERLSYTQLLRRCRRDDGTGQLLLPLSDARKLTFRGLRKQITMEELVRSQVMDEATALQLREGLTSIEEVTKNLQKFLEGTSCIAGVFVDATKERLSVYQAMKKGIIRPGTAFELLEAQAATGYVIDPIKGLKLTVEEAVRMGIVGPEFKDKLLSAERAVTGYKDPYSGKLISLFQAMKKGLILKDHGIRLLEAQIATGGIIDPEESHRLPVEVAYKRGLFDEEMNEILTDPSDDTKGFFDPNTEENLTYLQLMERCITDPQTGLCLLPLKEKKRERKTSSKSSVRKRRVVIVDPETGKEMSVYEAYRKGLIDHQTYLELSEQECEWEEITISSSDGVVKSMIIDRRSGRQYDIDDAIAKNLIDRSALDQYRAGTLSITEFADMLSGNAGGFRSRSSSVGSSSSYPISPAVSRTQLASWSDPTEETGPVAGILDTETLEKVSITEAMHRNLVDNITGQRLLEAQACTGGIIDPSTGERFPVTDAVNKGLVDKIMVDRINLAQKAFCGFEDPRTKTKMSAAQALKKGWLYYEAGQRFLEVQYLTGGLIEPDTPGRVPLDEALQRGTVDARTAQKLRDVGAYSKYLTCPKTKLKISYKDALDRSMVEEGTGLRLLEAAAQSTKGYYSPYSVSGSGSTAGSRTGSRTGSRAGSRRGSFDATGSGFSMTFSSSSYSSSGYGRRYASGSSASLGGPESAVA
UniProt P49773, sequence (P49773 whole entry): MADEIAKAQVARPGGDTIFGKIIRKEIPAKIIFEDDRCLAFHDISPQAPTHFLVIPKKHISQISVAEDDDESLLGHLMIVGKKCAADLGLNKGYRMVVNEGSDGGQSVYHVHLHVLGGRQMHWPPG
UniProt Q14165, sequence (Q14165 whole entry): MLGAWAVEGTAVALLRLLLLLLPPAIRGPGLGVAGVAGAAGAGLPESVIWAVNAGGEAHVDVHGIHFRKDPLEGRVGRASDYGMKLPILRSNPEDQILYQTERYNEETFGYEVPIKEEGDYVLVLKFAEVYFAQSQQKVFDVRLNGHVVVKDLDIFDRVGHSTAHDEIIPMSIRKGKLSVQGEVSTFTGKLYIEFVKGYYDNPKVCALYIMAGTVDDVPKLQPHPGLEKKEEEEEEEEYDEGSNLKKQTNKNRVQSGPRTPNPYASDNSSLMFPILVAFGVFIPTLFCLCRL

The targets below were run with C#CCNC(=O)CCSSCCC(=O)NCCc1ccc(C=O)c(C=O)c1 (assay: lysine labeling ratio R10:1 (500 µM / 50 µM probe), SILAC-ABPP in living cells; higher = lower intrinsic lysine reactivity toward the probe, active = 2 or less). Settings: HeLa; probe concentrations 500 vs 50 µM.
In short: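 Living SILAC light and heavy HeLa cells in PBS at room temperature were treated with an alkyne-tagged, disulfide-linked lysine probe at 50 µM or 500 µM, with forward and reverse label swaps. The mixed lysates were clicked to biotin-azide, digested with trypsin, captured on neutravidin, released with DTT, alkylated and run by LC-MS/MS on a TIMS-TOF Pro. R for each lysine is the filtered median high-probe/low-probe MS1 peptide ratio, taken again as the median over forward and reverse replicates. Any value above 20 is set to 20.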
UniProt Q15149 (lysine site: K4173) was tested, and the “lysine labeling ratio R10:1” value was 1.95 (active). With UniProt Q15149 (lysine site: K1626) the “lysine labeling ratio R10:1” value was 2.37. In the case of UniProt Q15149 (lysine site: K877), the “lysine labeling ratio R10:1” value is reported as 2.95. In the case of “SMC2 (lysine site: K222) (UniProt O95347)”, the “lysine labeling ratio R10:1” value is reported as 1.74 (active). For “TFPI (lysine site: K68) (UniProt P10646)”, the “lysine labeling ratio R10:1” value was 1.41 (active). In the case of “TLN1 (lysine site: K1332) (UniProt Q9Y490)”, the “lysine labeling ratio R10:1” value is reported as 5.83. With “HINT1 (lysine site: K30) (UniProt P49773)” the “lysine labeling ratio R10:1” value was 1.48 (active). “AGRN (lysine site: K1368) (UniProt O00468)” was tested, and the “lysine labeling ratio R10:1” value was 1.88 (active). With “SLC25A5 (lysine site: K147) (UniProt P05141)” the “lysine labeling ratio R10:1” value was 4.57. UniProt Q15149 (lysine site: K1718) was tested, and the “lysine labeling ratio R10:1” value was 4.36. With FH (lysine site: K66) (UniProt P07954) the “lysine labeling ratio R10:1” value was 2.79. With “MLEC (lysine site: K69) (UniProt Q14165)” the “lysine labeling ratio R10:1” value was 1.64 (active). For “RPL5 (lysine site: K188) (UniProt P46777)”, the “lysine labeling ratio R10:1” value was 4.22. “SPTAN1 (lysine site: K1141) (UniProt Q13813)” was tested, and the “lysine labeling ratio R10:1” value was 17.4. In the case of “PPA1 (lysine site: K176) (UniProt Q15181)”, the “lysine labeling ratio R10:1” value is reported as 1.88 (active). In the case of “DDX5 (lysine site: K284) (UniProt P17844)”, the “lysine labeling ratio R10:1” value is reported as 0.51 (active). In the case of “EEF1G (lysine site: K243) (UniProt P26641)”, the “lysine labeling ratio R10:1” value is reported as 1.4 (active). UniProt P62277 (lysine site: K70) was tested, and the “lysine labeling ratio R10:1” value was 6.69. “ERLIN2 (lysine site: K205) (UniProt O94905)” was tested, and the “lysine labeling ratio R10:1” value was 3.71. UniProt Q15149 (lysine site: K1055) was tested, and the “lysine labeling ratio R10:1” value was 1.98 (active). In the case of UniProt P05787 (lysine site: K483), the “lysine labeling ratio R10:1” value is reported as 2.46. With UniProt Q15149 (lysine site: K2047) the “lysine labeling ratio R10:1” value was 0.91 (active). With “ITGB1 (lysine site: K163) (UniProt P05556)” the “lysine labeling ratio R10:1” value was 2.37. “ITGA3 (lysine site: K897) (UniProt P26006)” was tested, and the “lysine labeling ratio R10:1” value was 1.68 (active). UniProt P62249 (lysine site: K26) was tested, and the “lysine labeling ratio R10:1” value was 1.43 (active). For “PPIC (lysine site: K49) (UniProt P45877)”, the “lysine labeling ratio R10:1” value was 1.58 (active). For TF (lysine site: K134) (UniProt P02787), the “lysine labeling ratio R10:1” value was 2.36. With “TXNRD1 (lysine site: K405) (UniProt Q16881)” the “lysine labeling ratio R10:1” value was 5.51. In the case of UniProt Q96JJ7 (lysine site: K164), the “lysine labeling ratio R10:1” value is reported as 1.61 (active). In the case of “NECTIN3 (lysine site: K301) (UniProt Q9NQS3)”, the “lysine labeling ratio R10:1” value is reported as 1.83 (active). “CLTB (lysine site: K122) (UniProt P09497)” was tested, and the “lysine labeling ratio R10:1” value was 2.57. For UniProt P25705 (lysine site: K167), the “lysine labeling ratio R10:1” value was 2.05. With “LY6D (lysine site: K46) (UniProt Q14210)” the “lysine labeling ratio R10:1” value was 1.33 (active). For “SDCBP (lysine site: K124) (UniProt O00560)”, the “lysine labeling ratio R10:1” value was 1.6 (active). UniProt P25705 (lysine site: K132) was tested, and the “lysine labeling ratio R10:1” value was 1.76 (active). For C3 (lysine site: K692) (UniProt P01024), the “lysine labeling ratio R10:1” value was 7.71. “SLC44A2 (lysine site: K210) (UniProt Q8IWA5)” was tested, and the “lysine labeling ratio R10:1” value was 2.8. “PLXNA2 (lysine site: K820) (UniProt O75051)” was tested, and the “lysine labeling ratio R10:1” value was 5.38. UniProt Q9UHN6 (lysine site: K1220) was tested, and the “lysine labeling ratio R10:1” value was 2.87. For “MYH9 (lysine site: K1492) (UniProt P35579)”, the “lysine labeling ratio R10:1” value was 2.92.
